Assay outcomes (PubChem)
Rows were chosen to be rich in hits. Some 4.2% of all compounds tested hit in one or more screens of this group.
DAX1 StAR inh = DAX1 (NR0B1) inhibition, primary screen; HEK293T StAR-luciferase reporter, SF-1/DAX-1 repression relief; actives 1.1% (n = 370,000); inhibition, % at 6.8 µM;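 active means inhibition above the mean over all tested compounds plus 3 SD, cut at about 3.6% in these data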;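 further: 0% = DAX-1 cells with DMSO and 100% = cells lacking DAX-1 with DMSO; higher inhibition means more luminescence from relief of DAX-1 repression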
ssDAF-12 act = S. stercoralis DAF-12 activation, primary screen. actives 1% (n = 370,000). activation, % at 6.8 µM. HEK293 ssDAF-12/GRIP1 lit1-tk-luc reporter, luminescence; % of 3 µM dafachronic acid response;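 active means activation above the mean over all tested compounds plus 3 SD, cut at about 0.9% in these data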;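 further: 0% = DMSO-only wells and 100% = 3 µM delta7-dafachronic acid wells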
hcDAF12 agonist = activators of H. contortus DAF-12 nuclear receptor; HEK293 hcDAF-12 lit1-tk-luc reporter, luminescence; 0% DMSO, 100% Δ7-dafachronic acid; activation, % at 6.8 µM; actives 1.4% (n = 370,000); AID 652067;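 active means activation above the mean of all tested compounds plus 3 SD, cut at about 5.5% in these data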;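 further: 100% = response to 3 µM Δ7-dafachronic acid high control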
hgDAF12 agonist = hgDAF-12 agonism, primary luciferase screen; HEK293 GAL4-hgDAF12 UAS-luciferase reporter, agonist luminescence; normalized to butyrate control; activation, % at 6.8 µM; actives 1.8% (n = 370,000); AID 687014;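 active means activation above a cutoff set at the mean of all screened compounds plus 3 SD, cut at about 10% in these data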;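 further: 0% = DMSO wells and 100% = sodium butyrate wells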
SMARCA2 activ = activators of SMARCA2 function. actives 1% (n = 370,000). activation, % at 9.1 µM. MG213 cells, MMTV-luciferase reporter, dexamethasone, overnight; in the data active means activation above about 7.8%;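 further: 0% = vehicle wells and 100% = reference activator wells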
LXRb hcDAF ctr = LXR-beta agonism as hcDAF-12 counter-screen. shares compounds with hcDAF12 agonist. HEK293 Gal4-LXR tk-luc reporter, luminescence, 24 h; normalized: DMSO 0%, positive control 100%. activation, % at 6.8 µM. 3,400 tested, under 10 active;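 active means mean percent activation of the reporter above a cutoff set as the average over tested compounds plus their standard deviation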
Target sequence (P55055 whole entry, looked up, the tested form may be a part): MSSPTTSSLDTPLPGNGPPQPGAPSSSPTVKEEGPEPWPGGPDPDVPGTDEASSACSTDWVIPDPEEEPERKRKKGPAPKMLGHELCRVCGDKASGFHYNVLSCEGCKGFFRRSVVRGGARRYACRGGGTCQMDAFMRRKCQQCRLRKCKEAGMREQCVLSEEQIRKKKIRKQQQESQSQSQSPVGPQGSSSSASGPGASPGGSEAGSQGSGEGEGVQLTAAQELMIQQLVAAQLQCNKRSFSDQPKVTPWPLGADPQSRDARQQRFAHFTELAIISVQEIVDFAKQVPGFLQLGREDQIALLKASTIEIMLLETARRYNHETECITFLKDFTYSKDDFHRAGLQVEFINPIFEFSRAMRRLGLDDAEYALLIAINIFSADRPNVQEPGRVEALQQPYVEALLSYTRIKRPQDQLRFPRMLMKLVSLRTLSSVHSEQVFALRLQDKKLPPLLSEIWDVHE
hcDAF12 conf = confirmation of H. contortus DAF-12 agonists. shares compounds with hcDAF12 agonist. HEK293 hcDAF-12 lit1-tk-luc reporter, luminescence; % of Δ7-dafachronic acid response. activation, % at 6.8 µM. actives 61% (n = 3,400);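 active means mean activation across triplicate tests above the threshold derived from the earlier primary screen, cut at about 5.5% in these data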;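 further: 0% = DMSO only wells and 100% = 3 µM Δ7-dafachronic acid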
* = called active by the depositor; / = no result shown.

SMILES	DAX1 StAR inh	ssDAF-12 act	hcDAF12 agonist	hgDAF12 agonist	SMARCA2 activ	LXRb hcDAF ctr	hcDAF12 conf
COC(=O)c1ccc(C)cc1	0	-2	0	4	1	/	/
Cc1ccc(S(=O)(=O)NCC(=O)OC(C(=O)c2ccccc2)c2ccccc2)cc1 (stereo unspecified)	0	-2	1	1	-1	/	/
C[C@@H]1CN([C@@H](C)CO)C(=O)CCCn2cc(nn2)CO[C@H]1CN(C)C(=O)Nc1ccc(-c2cccs2)cc1	1	-1	0	0	-6	/	/
COc1ccc(CN(CCN2CCOCC2)C(=O)c2cc(Cl)ccc2F)cc1OC	1	-1	0	-1	-2	/	/
COC(=O)[C@]12C[C@H](CC(=O)NCC34CC5CC(CC(C5)C3)C4)C(=O)N(Cc3ccc(Cl)cc3Cl)C1=C[C@H](C(C)(C)C)O[C@@H]2C	1	-1	-1	3	-4	/	/
Nc1ccn(C[C@@H](CO)OCP(=O)(O)O)c(=O)n1	0	-1	-2	2	-6	/	/
CC(NCc1ccco1)C(=O)N1CCN(Cc2ccccc2F)CC1 (stereo unspecified)	1	0	1	1	-4	/	/
O=C(N/N=C/C=C\c1ccccc1[N+](=O)[O-])c1cc(-c2ccc3ccccc3c2)n[nH]1	2	0	4	4	3	/	/
CCOC(=O)CC[C@@H]1CC[C@]2(CCCN(C(=O)C3CCCCC3)C2)O1	0	-1	1	-3	-3	/	/
CC(C)(C)OC(=O)/C=C/[C@H](CCCCl)Sc1ccc(C(C)(C)C)cc1	-3	-2	-5	0	-5	/	/
CCOC(=O)c1nc2ccccc2nc1C	0	-2	6.9*	-1	-1	0	2
CCOC(=O)Cc1nc(N2CCN(CCO)CC2)c2c(C)c(C(=O)OCC)sc2n1	1	-1	-2	-1	-6	/	/
O=C(NC1CCOc2ccccc21)C1CCCC1 (stereo unspecified)	0	0	6.7*	-3	-2	0	3
COC(=O)C1=NN(c2ccccc2OC)C2C(=O)N(c3ccccc3OC)C(=O)C12 (stereo unspecified)	1	0	7.2*	2	-2	0	0
COc1ccc(-n2nc3cc(N)c(Br)cc3n2)cc1	2	1.2*	13*	13*	3	1	12*
CCCc1nn2c(N)c(/C=C3\C=Nc4ccccc43)c(=O)nc2s1	0	-1	2	-1	-3	/	/
NC(=S)N/N=C/c1ccc(-c2ccc(Cl)c(Cl)c2)o1	-1	1.4*	7.1*	6	2	0	9.9*
Nc1cc2nn(-c3ccccc3)nc2cc1Cl	4.4*	3.4*	14*	22*	3	1	17*
COc1cccc(NC(=O)Nc2ccncc2)c1	0	-1	6.8*	2	-1	0	0
CCCC(=O)Nc1cccc(-c2nc3cc(C)c(C)cc3o2)c1	4.3*	0	7.2*	7	4	1	4
Oc1ccc(-c2nc3ccccc3s2)cc1	4.2*	1.3*	7.6*	24*	4	2	8.1*
Cc1cc(NC(=O)CSc2c(C)[nH]c3ccccc23)no1	1	1.1*	6.8*	4	-4	0	1
O=S(=O)(CS(=O)(=O)c1ccc(Br)cc1)c1ccc(Br)cc1	0	-1	1	0	-4	/	/
CC(=O)Nc1ccc(S(=O)(=O)Nc2nc3ccccc3nc2N2CCc3ccccc3C2)cc1	3	2.2*	11*	8	4	0	6.7*
CCOC(=O)N1CCN(C(=O)c2ccc3c(Cl)c4c(nc3c2)CCCC4)CC1	0	-1	-1	0	1	/	/
SMILES	DAX1 StAR inh	ssDAF-12 act	hcDAF12 agonist	hgDAF12 agonist	SMARCA2 activ	LXRb hcDAF ctr	hcDAF12 conf
Cc1ccc2nc(-c3ccc(O)c(O)c3)cn2c1	2	0	9.4*	8	1	1	9.9*
CCOC(=O)C1=C(C(=O)OCC)C2N(Cc3ccc(C#N)cc3)c3ccccc3[C@@]23C[C@@H](C(=O)OC)N(S(=O)(=O)c2ccc(C)cc2)C3=N1 (stereo partly specified)	0	-1	0	1	-7	/	/
CC1(NC(=O)c2ccc(C#Cc3cccc(F)c3)cn2)COC1	-1	-1	-3	2	-3	/	/
C=CCN1C(=O)[C@@H](CC(=O)N2CCC(c3ccccc3)CC2)[C@]2(C(=O)OC)CCCCC=C12	0	-1	-1	-1	-2	/	/
CCOC(=O)c1sc(NC(=O)c2cccs2)nc1C	1	1.9*	11*	6	3	1	6.3*
Cc1ccc(-n2nnc(-c3nccn3C)n2)cc1	3	0	6.9*	7	2	1	7.3*
c1ccc2c(c1)oc1c(Nc3ccc4c(c3)OCCO4)ncnc12	4	1	9.1*	12*	4	1	6.4*
COc1ccccc1/C=C/C(=O)N1CCC(c2ccccc2)C1 (stereo unspecified)	1	1.0*	6.7*	12*	4	0	4
COc1ccc(-c2ccc(C(=O)Nc3ccc(OC)nc3)c3occc23)c(C)c1	-2	-1	-3	-4	-7	/	/
COc1cccc(Nc2nnc(SCc3nc4ccccc4s3)s2)c1	0	1	7.0*	8	0	1	10*
O=C(c1ccc(C(F)(F)F)cc1)N(CCCn1ccnc1)C(c1ccccn1)c1nc2ccccc2[nH]1 (stereo unspecified)	2	0	7.5*	5	0	0	5
O=C(CSc1nc2ccccc2[nH]1)N=Nc1c(O)[nH]c2ccccc12	0	0	9.1*	3	5	0	2
COCCn1c(SCC(=O)N2CCCCCC2)nc2c([nH]c3ccccc32)c1=O	1	0	7.2*	3	-1	0	0
CC(=O)Nc1sc(N/N=C\c2ccccc2Cl)nc1-c1cccs1	-1	-1	2	3	-2	/	/
O=C(Nc1ccc2c(c1)OCO2)c1ccncc1	0	0	0	2	2	/	/
CC(C)CNC(=O)C1CCN(Cc2ccc(OCc3ccccc3)cc2)CC1	0	0	7.1*	8	2	1	3
CCCCCCCCN1C(=O)[C@H](CC(=O)N2CCSCC2)C[C@@]2(C(=O)OC)CC(C)(C)CC=C12	0	-1	1	-2	2	/	/
Cc1c(C(=O)Nc2ccc(N3CCOCC3)cc2)oc2ccccc12	1	0	11*	5	7	1	8.6*
O=C(Nc1ccccc1)N1CCc2ccccc2C1	1	0	6.8*	11*	8	1	7.9*
